The record followed here is PubChem BioAssay (NCI).

Values joined by “and” are separate entries in the source; they are usually repeats but may differ in a detail not shown here. Identical values can stand only once. This is part of a sample that, as a whole, favours compounds with a hit. Of some 83,000 tested, about 20% had one in any assay.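 Step 1: grow cells in 96-well plates. Step 2: add test compound at a single concentration. Step 3: incubate 48 h. Step 4: record percent growth.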 Values without a mark were called inactive. Active and inactive are the calls of the source. The calls were made as follows: active = growth percent below 10; inactive = the rest.

This experiment concerns MDA-MB-468 breast. Briefly: NCI-60 one-dose screen, 48 h (100 = growth as untreated, 0 = no growth, -100 = all killed). Particulars: 10 µM unless noted.
On to `COc1ccc(CCN2C(=O)/C(=C/c3ccc(C4Oc5ccccc5C5CC(c6cccc(OC)c6)=NN54)cc3)SC2=S)cc1` (stereo not given), for which the growth is 107%.

On to `O=C(CCN1CCOCC1)Nc1cccc(-n2cc(-c3ccncc3)c(-c3ccc(Cl)c(O)c3)n2)c1`, for which the growth is 25.2%.

`COc1cc2c3c(n(CCCN4CCC[C@H]4C(N)=O)c(=O)c2cc1OC)-c1cc2c(cc1C3=O)OCO2`: the growth is 11.8%.

`O=C(O)c1ccc(-n2cc(CNc3ccc(C(F)(F)F)cc3)c(-c3ccccc3)n2)cc1`: the growth was 102%.

For the compound `Nc1ccc(NC(=O)c2ccccc2)c2c1C(=O)c1ccccc1C2=O`, the growth is 107%.

As to `O=C(NNc1nc2cc(F)ccc2n2c(CN3CCCC3)ccc12)c1cnccn1`, the growth is -14.4% (active).

In the case of `COc1ccc2c(c1)c(-c1nc(-c3cn(C)c4ncccc34)cs1)cn2CCCN1CCCCC1`, the growth is 70.9%.

`O=S(=O)(NCCCNc1nccc(-c2c(-c3ccc(O)cc3)nc3sccn23)n1)c1ccc(F)cc1`: the growth is -19.2% (active).

As to `CC1CN(CCCOC(=O)Nc2ccc(Cl)cc2)CCN1C(C)(C)C` (stereo not given), the growth was 104%.

For `COc1ccc2nc3cc(Cl)ccc3c(NCCCNCCO)c2c1`, the growth is -34.1% (active).

On to `O=C1NC(=O)/C(=C\c2ccccc2)C2=C1CCCC2`, for which the growth is 95.3%.

Take `N#CC1=C(/N=C/c2ccccc2)Oc2c(ccc3ccccc23)C1c1ccccc1` (stereo not given): the growth is 6.43% (active).

Take `O=C1/C(=C\c2ccc(Cl)cc2)CN(C(=S)Nc2ccccc2)C/C1=C\c1ccc(Cl)cc1`: the growth is -64.4% (active).

For `COc1ccc(C(=O)C/C(=C\c2ccc(Cl)cc2)C(=O)NCc2ccccc2)cc1`, the growth is 69.7%.

On to `CC1=NN(c2cccc(S(N)(=O)=O)c2)C(=O)C1`, for which the growth was 95.6%.

Consider `O=C(O)COc1ccc(Cl)cc1C1CCCCC1`, for which the growth is 97.6%.

Turning to `COc1ccc(-c2nn(-c3cccc(Cl)c3)cc2C=C(C#N)C#N)cc1`, the growth is -2.82% (active).

In the case of `N#C/C(=C\c1cccc(C#N)c1)c1ccccc1`, the growth was 106%.

With `O=C(NNc1ccccc1)C1CCCN1` (stereo not given), the growth is 81%.

With `CCOC(=O)C(N)Cc1cc(I)c(O)c(I)c1` (stereo not given), the growth is 101% and 113%.

Regarding `NS(=O)(=O)c1ccc(Nc2nc(N/N=C/c3ccc(Cl)cc3)nc(Nc3ccccc3)n2)cc1`, the growth is 66.6%.

As to `Cn1ncc2c(C(=O)c3ccc(F)cc3)nc(C(C)(C)C)nc21`, the growth is 93.5%.

Regarding `Cc1ccc(Cn2c(-c3nonc3N)nc3ccccc32)cc1`, the growth was 58.8%.

On to `CCO/C=N/C1=C(C#N)C(c2ccc(Cl)cc2)c2c(c3ccc(C)cc3[nH]c2=O)O1` (stereo not given), for which the growth is 96.8%.

On to `C=CC(=O)N(C)[C@H]1C[C@H]2OC(C)(C1OC)n1c3ccccc3c3c4c(c5c6ccccc6n2c5c31)C(=O)NC4` (stereo not given in full), for which the growth is -52.4% (active).

In the case of `COC(=O)c1nc(-c2ccccc2)oc1S(=O)(=O)n1nc(C)cc1N`, the growth is 59.2%.

For the compound `COc1ccc(OC)c(NC=O)c1`, the growth was 97%.

In the case of `CC(C)(C)c1ccc(C(=O)Nc2sc3cc(O)ccc3c2C(N)=O)cc1`, the growth was 46.8%.

As for `Clc1ccc2nc3nc4ccc[nH]c4cc3c2c1`, the growth was -31.5% (active).

Regarding `COc1ccc2c(c1)N(CCO)C1=C(C(=O)OC1)C2c1cc(OC)c(OC)c(OC)c1` (stereo not given), the growth is 3.62% (active).

On to `Clc1nccc2c(-c3csc(-c4c[nH]c5ccccc45)n3)c[nH]c12`, for which the growth was 29.2%.

With `COc1cc(Cn2c(-c3ccccc3)c(Cl)c3c2-c2oncc2CC3)cc(OC)c1`, the growth is 114%.

As for `O=C(O)c1ccc(-n2cc(CNc3cc(F)c(F)c(F)c3)c(-c3ccc(F)cc3)n2)cc1`, the growth is 115%.

For the compound `Cc1c(Cl)cccc1N=C=S`, the growth was 97.8%.

As to `COc1cc(-c2ccc(-[n+]3nc(-c4ccc([N+](=O)[O-])cc4)nn3-c3ccc([N+](=O)[O-])cc3)c(OC)c2)ccc1-[n+]1nc(-c2ccc([N+](=O)[O-])cc2)nn1-c1ccc([N+](=O)[O-])cc1`, the growth was -62.2% (active).

For `C=CCC(CCCC)(C(=O)OCC)C(=O)OCC`, the growth is 107%.

Turning to `COC(=O)CCCCCCN=Cc1c(O)c(O)c(C(C)C)c2cc(C)c(-c3c(C)cc4c(C(C)C)c(O)c(O)c(C=NCCCCCCC(=O)OC)c4c3O)c(O)c12`, the growth is 47.1%.

Turning to `O=C(O)c1ccc(-n2cc(CNc3ccc(F)cc3)c(-c3ccc(C(F)(F)F)cc3)n2)cc1`, the growth is 83.2%.

Take `O=S(=O)(NCCNc1nccc(-c2c(-c3ccc(F)cc3)nc3sccn23)n1)c1ccc(F)cc1`: the growth was 52.1%.

With `ClC1=C(Cl)C(Cl)=C(Cl)C1=C/C=C/c1ccccc1`, the growth was -50.3% (active).
